The values that follow come from PubChem BioAssay (Tox21).

Inconclusive results are not listed. Active and inactive are the calls of the source. Unless noted, the call rests on the fitted dose curve; in most records, active means well fitted curve in the direction sought with a large enough effect in the repeat runs; inconclusive means weak or mixed curves; inactive means no such curve, though single readings can be large; an effect the other way counts as inactive or inconclusive.

Assay [1] in a line: qHTS assay to identify small molecule antagonists of the thyroid receptor (TR) signaling pathway - cell viability counter screen (AID 743064). Further: nearly all actives have a fitted effect of over 50% in size. Further: potency means the concentration at half of the fitted maximal effect. The note with it: GH3.TRE-Luc viability, CellTiter-Fluor, 24 h; series mostly up to 70.3 µM. Put shortly: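 In rat pituitary GH3.TRE-Luc reporter cells co-exposed to compound and 1 nM T3 for 23.5 h, cytotoxicity was assessed with CellTiter-Fluor in the same wells, read by fluorescence.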

The target of assay [2] is Estrogen receptor (Homo sapiens) (UniProt P03372). As to the kind of experiment: qHTS assay to identify small molecule antagonists of the estrogen receptor alpha (ER-alpha) signaling pathway (AID 743069; active means well fitted curve in the direction sought with a large enough effect in the signal ratio in the repeat runs, not every such curve was filed as active; the % refers to the signal ratio). The conditions noted are these: HEK293 ER-alpha-UAS-bla, beta-lactamase ratio, antagonist mode; series mostly up to 69.4 µM. Put shortly: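 Estradiol-stimulated ER-alpha-UAS-bla HEK293 cells, 18 hr compound exposure at 37C. LiveBLAzer B/G substrate, 2 hr RT, fluorescence read.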
Sequence of Estrogen receptor (Homo sapiens) (P03372 whole entry, looked up): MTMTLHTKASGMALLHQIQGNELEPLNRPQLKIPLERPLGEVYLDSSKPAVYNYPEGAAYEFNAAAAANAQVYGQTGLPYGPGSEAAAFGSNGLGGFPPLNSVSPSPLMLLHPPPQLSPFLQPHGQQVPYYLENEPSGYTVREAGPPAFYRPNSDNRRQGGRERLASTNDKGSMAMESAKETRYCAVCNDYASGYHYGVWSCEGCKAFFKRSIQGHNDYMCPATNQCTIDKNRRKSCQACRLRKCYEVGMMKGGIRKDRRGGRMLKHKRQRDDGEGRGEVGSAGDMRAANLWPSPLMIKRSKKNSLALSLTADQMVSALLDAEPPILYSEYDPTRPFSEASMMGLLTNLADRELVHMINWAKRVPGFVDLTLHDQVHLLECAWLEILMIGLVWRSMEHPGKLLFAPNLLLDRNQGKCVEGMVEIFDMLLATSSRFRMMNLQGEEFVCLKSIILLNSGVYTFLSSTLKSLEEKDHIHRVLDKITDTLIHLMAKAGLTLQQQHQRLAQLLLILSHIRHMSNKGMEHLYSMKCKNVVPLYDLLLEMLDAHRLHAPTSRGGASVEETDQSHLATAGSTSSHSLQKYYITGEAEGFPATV

Assay [3] is described as follows: qHTS assay to identify small molecule antagonists of the estrogen receptor alpha (ER-alpha) signaling pathway - cell viability counter screen (AID 743074; calls by dose curve;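 further: HEK293 cells carrying ER-alpha-UAS-bla reporter stimulated with 17beta-estradiol; nearly all actives have a fitted effect of over 45% in size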). The note with it: ERalpha-bla HEK293 viability, CellTiter-Glo luminescence, 18 h; series mostly up to 69.4 µM.
The target of assay [4] is Estrogen receptor (Homo sapiens) (UniProt P03372). Nature of the assay: qHTS assay to identify small molecule agonists of the estrogen receptor alpha (ER-alpha) signaling pathway (AID 743075; calls by dose curve;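 further: HEK293 GripTite cells with ER-alpha and UAS-driven beta-lactamase reporter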). The note with it: HEK293 ER-alpha-UAS-bla, beta-lactamase FRET ratio, 18 h; series mostly up to 70.1 µM.
The target is the same in assay [5]. Nature of the assay: qHTS assay to identify small molecule agonists of the estrogen receptor alpha (ER-alpha) signaling pathway using the BG1 cell line (AID 743079). Further: nearly all actives have a fitted effect of over 20% in size. The note with it: BG1Luc4E2 cells, ERE-luciferase agonist, 22 h.
Assay [6] in a line: qHTS assay to identify small molecule antagonists of the estrogen receptor alpha (ER-alpha) signaling pathway using the BG1 cell line (AID 743080; calls by dose curve;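 further: BG1 cells stimulated with 17beta-estradiol alongside compound; nearly all actives have a fitted effect of over 25% in size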). The note with it: BG1Luc4E2 ERE-luciferase antagonist mode, luminescence; series mostly up to 70.3 µM. In a few lines:
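Readout is ONE-Glo luminescence, taken 30 min at room temperature after reagent addition, preceded by a CellTiter-Fluor viability read; BG1-Luc-4E2 cells had received compound and 17beta-estradiol for 21.5 h at 37 C.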

A short description of assay [7]: qHTS assay to identify small molecule antagonists of the estrogen receptor alpha (ER-alpha) signaling pathway using the BG1 cell line - cell viability counter screen (AID 743081).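 Further: compound given together with 17beta-estradiol as the ER stimulus; nearly all actives have a fitted effect of over 45% in size.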 The conditions noted are these: BG1Luc4E2 viability, CellTiter-Fluor, 22 h; series mostly up to 70.3 µM.
A further assay deals with Aromatase (Homo sapiens) (UniProt P11511). Nature of the assay: qHTS assay to identify aromatase inhibitors (AID 743083). Further: nearly all actives have a fitted effect of over 55% in size. Further: potency means the concentration at half of the fitted maximal effect. The conditions noted are these: MCF-7 aro ERE, testosterone-driven ERE luciferase, 24 h; series mostly up to 70.3 µM.
Sequence of Aromatase (Homo sapiens) (P11511 whole entry, looked up): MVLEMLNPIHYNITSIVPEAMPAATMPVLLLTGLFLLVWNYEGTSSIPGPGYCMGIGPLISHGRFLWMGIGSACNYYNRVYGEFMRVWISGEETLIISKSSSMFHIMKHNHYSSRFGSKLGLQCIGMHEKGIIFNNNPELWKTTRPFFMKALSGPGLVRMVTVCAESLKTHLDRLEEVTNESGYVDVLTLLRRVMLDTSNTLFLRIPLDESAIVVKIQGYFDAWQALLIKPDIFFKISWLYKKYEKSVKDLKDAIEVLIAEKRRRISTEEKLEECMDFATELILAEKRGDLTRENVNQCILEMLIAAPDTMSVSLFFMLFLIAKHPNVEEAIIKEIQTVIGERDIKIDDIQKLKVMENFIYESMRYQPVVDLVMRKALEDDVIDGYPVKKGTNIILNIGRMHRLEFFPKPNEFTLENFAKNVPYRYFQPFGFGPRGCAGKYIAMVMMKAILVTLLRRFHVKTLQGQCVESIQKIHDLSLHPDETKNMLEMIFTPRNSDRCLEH
The nature of assay [8]: qHTS assay to identify small molecule antagonists of the thyroid receptor (TR) signaling pathway (AID 743065). Further: nearly all actives have a fitted effect of over 55% in size. Further: potency means the concentration at half of the fitted maximal effect. The note with it: GH3.TRE-Luc, T3-stimulated luciferase inhibition, 23.5 h; series mostly up to 70.3 µM. In a few lines:
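GH3.TRE-Luc rat pituitary cells carrying two TR response elements driving luciferase were plated for 4 h, given compound plus 1 nM T3 (final), and incubated 23.5 h at 37 C. ONE-Glo luminescence measured reporter inhibition; CellTiter-Fluor fluorescence tracked cytotoxicity.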

In assay [9] the test system is thyroid hormone receptor (rat, GH3 cells). Nature of the assay: qHTS assay to identify small molecule agonists of the thyroid receptor (TR) signaling pathway (AID 743066; calls by dose curve). The note with it: GH3.TRE-Luc cells, TR agonist luciferase, 24 h; series mostly up to 83.9 µM.
On the % scale 0 is the no-effect control and ±100 the full control effect.

As to `CC(=O)CCc1ccc2c(c1)OCO2`, the Potency entry (in assay [1]; in assay [2]; in assay [4]; in [6]; in assay [7]; with Aromatase (Homo sapiens)) was “inactive” in each case. In addition, in assay [3], the outcome was inactive. Also, in [5] (at 70.3 µM (top of the series)), the activation was 24.9% (inactive).

Consider `CN(N=O)C(N)=O`, for which the Potency result (in [1]; in [8]; in [9]; in assay [7]; with Aromatase (Homo sapiens)) was “inactive” each time.

For the compound `CCOC(=O)NC(=S)Nc1ccccc1NC(=S)NC(=O)OCC`, the Potency entry (in [1]; in assay [9]; in assay [7]; with Aromatase (Homo sapiens)) was “inactive” each time. In [8], the Potency was 54.5 µM (active).

In the case of `CC(Oc1ccc(Oc2ncc(C(F)(F)F)cc2Cl)cc1)C(=O)O` (centres undefined), the Potency result in assay [1], in [9], in assay [4], in [6] and in [7] was “inactive” throughout. Further, the compound was called inactive in [3].

In the case of `N#CCNCC#N`, the Potency result (in assay [1]; in assay [8]; in assay [2]; in assay [4]; in assay [6]; with Aromatase (Homo sapiens)) was “inactive” each time. Further, the call in assay [3] was inactive. Further, the activation in assay [5] (at 70.3 µM (top of the series)) was -9.97% (inactive).

In the case of `N#CC(CCc1ccc(Cl)cc1)(Cn1cncn1)c1ccccc1` (centres undefined), the results for the Potency (in assay [1]; in assay [8]; with Aromatase (Homo sapiens)) were 30.6 µM (active), 34.4 µM (active) and 30.6 µM (active), respectively. For the same compound, the Potency entry in [9], in assay [4] and in assay [7] was “inactive” in each case.

With `CCCSP(=O)(OCC)Oc1ccc(Br)cc1Cl` (centres undefined), the Potency entry in assay [1], in assay [9] and in assay [7] was “inactive” throughout. Besides, in assay [3], the compound was called inactive.

On to `CCC#N`, for which the Potency result in assay [1], in assay [8], in [9] and in assay [7] was “inactive” throughout.

Turning to `CCC1(c2ccccc2)C(=O)N=C(O)NC1=O` (centres undefined), the Potency result in assay [1], in assay [8], in [2], in assay [4], in assay [6] and in assay [7] was “inactive” in each case. Besides, in the assay with Aromatase (Homo sapiens), the Potency entry is “inactive”. The compound was called inactive in assay [3]. In addition, the activation in assay [5] (at 70.3 µM (top of the series)) is -3.61% (inactive).

Regarding `CNCC(=O)c1ccc(O)c(O)c1`, the Potency result (in assay [1]; in [8]; in [9]; in assay [4]; in [6]; in the assay with Aromatase (Homo sapiens)) was “inactive” throughout. Further, the activation in assay [5] (at 70.3 µM (top of the series)) was -0.0937% (inactive).

For the compound `CC(C)CC#N`, the Potency result (in [1]; in assay [2]; in assay [4]; in [7]; with Aromatase (Homo sapiens)) was “inactive” throughout. Besides, the compound was classed as inactive in assay [3]. Besides, the activation in assay [5] (at 95 µM (top of the series)) was 6.55% (inactive).
